In ChEMBL document CHEMBL1157539, “Thousands of chemical starting points for antimalarial lead identification” (Nature, 2010):

tested on: Plasmodium falciparum; experiment: GSK_TCMDC: Inhibition of Plasmodium falciparum 3D7 in whole red blood cells, using parasite LDH activity as an index of growth. Test compounds present at 2uM; assay type: functional

Question: With `O=C(NCc1ccccc1)NC(CCCN1CCC(Oc2cccc(Cl)c2)CC1)c1ccc(Cl)c(Cl)c1` (stereo not drawn) as the molecule, how does the Inhibition read?
Answer: 81%

Question: For `CC(C)NCc1ccc(-c2ccc(NC(=O)c3cccc(Cl)c3)cc2)cc1.O=C(O)C(F)(F)F`, which Inhibition is on record?
Answer: 100%

Question: For `Cc1cccc2nc(-c3ccc(-c4ccc(NC(=O)C(=O)c5cccn5C)cc4)cc3)[nH]c12`, which Inhibition is on record?
Answer: 95%

Question: How did the Inhibition turn out when `NC(=O)c1ccc(C(=O)Nc2cccc(-c3ccc(-c4nc5cc(C(F)(F)F)ccc5[nH]4)cc3)c2)cc1` was run?
Answer: 100%

Question: For `CC(=O)N1CCC(C(=O)Nc2ccc(-c3cccc(-c4nc5cc(C(F)(F)F)ccc5[nH]4)c3)cc2)CC1`, which Inhibition is on record?
Answer: 88%

Question: With `Cc1cc(N[C@@H](CC(C)C)C(=O)NCCc2ccccc2)nc(NCc2ccccc2C)n1.O=C(O)C(F)(F)F` as the molecule, how does the Inhibition read?
Answer: 93%

Question: With `O=C(Nc1cccc(CN2CCCN(Cc3ccc(O)cc3)CC2)c1)c1ccc(Cl)c(Cl)c1.O=C(O)C(F)(F)F` as the molecule, how does the Inhibition read?
Answer: 100%

Question: How did the Inhibition turn out when `Cc1ccc(O)c(-c2cc(C(=O)Nc3ccc(S(=O)(=O)N4CCCCCC4)cc3)[nH]n2)c1` was run?
Answer: 100%

Question: With `Cc1cccc2nc(-c3ccc(-c4ccc(CN5CCN(CCO)CC5)cc4)cc3)[nH]c12.O=C(O)C(F)(F)F` as the molecule, how does the Inhibition read?
Answer: 100%

Question: How did the Inhibition turn out when `CCOc1c(CCNCCCCNCCc2ccc3ccccc3c2OCC)ccc2ccccc12.CS(=O)(=O)O` was run?
Answer: 94%

Question: How did the Inhibition turn out when `CC(C)(C)OC(=O)NCCc1cccc(-c2c[nH]c3ncc(-c4cccc(NS(C)(=O)=O)c4)cc23)c1` was run?
Answer: 97%

Question: Which Inhibition does the source give for `Cl.O=C1CSc2ccc(CNC3CCN(CCc4c(Cl)cnc5ccc(Cl)cc45)CC3)nc2N1` here?
Answer: 100%

Question: How did the Inhibition turn out when `O=C(Nc1ccc(-c2ccc(-c3nc4ccccc4[nH]3)s2)cc1)c1ccncc1` was run?
Answer: 94%

Question: Which Inhibition does the source give for `O=C(Nc1ccc(Cl)cc1)c1cc(Cl)ccc1NC(=O)C1CCc2ccccc2O1` (stereo not drawn) here?
Answer: 98%

Question: Which Inhibition does the source give for `Nc1nccc2ccc(-c3ccsc3)cc12.O=C(O)C(F)(F)F` here?
Answer: 100%

Question: For `CSc1c(CNCCCNc2cc(=O)c3ccccc3[nH]2)[nH]c2ccccc12`, which Inhibition is on record?
Answer: 87%

Question: `CCCCCN1CCCC(NS(=O)(=O)c2ccc(C(=O)Nc3ccc(C(F)(F)F)cc3)cc2)C1.O=C(O)C(F)(F)F` (stereo not drawn) was tested. Which Inhibition did it give?
Answer: 98%

Question: With `COc1ccc(C(=O)CCC(=O)N(Cc2ccc(-c3ccc(CNCCc4ccc(S(C)(=O)=O)cc4)cn3)cc2)C(C)CN(C)C)cc1F.O=C(O)C(F)(F)F` (stereo not drawn) as the molecule, how does the Inhibition read?
Answer: 98%

Question: Which Inhibition does the source give for `CCOC(=O)c1ccc(NC(=O)N[C@H]2CCN(CCCCCNC(=O)/C=C/c3ccc(Cl)c(Cl)c3)C2)cc1` here?
Answer: 98%

Question: For `CC(=O)Nc1ccc(Nc2c3ccccc3nc3ccccc23)cc1`, which Inhibition is on record?
Answer: 89%

Question: How did the Inhibition turn out when `CC(C)C[C@H](NC(=O)c1ccc(OCCN2CCOCC2)cc1)C(=O)NC(/C=N/N1CCCC1=O)C(C)C` (stereo partly drawn) was run?
Answer: 90%

Question: With `COc1cccc(NC(=O)Nc2cc(C)nc3ccccc23)c1` as the molecule, how does the Inhibition read?
Answer: 100%

Question: With `CCOc1ccccc1CON1C(N)=NC(N)=NC1(C)C` as the molecule, how does the Inhibition read?
Answer: 90%

Question: For `Cc1ccc(F)c(OC2CCN(c3ccc(C(=O)NC4CC4)cn3)CC2)c1`, which Inhibition is on record?
Answer: 92%

tested on: Plasmodium falciparum; experiment: GSK_TCMDC: Inhibition of Plasmodium falciparum Dd2 in whole red blood cells, using parasite LDH activity as an index of growth. Test compounds present at 2uM; assay type: functional

Question: With `Cn1c(Cc2ccccc2)nnc1Sc1ccc(C#N)c([N+](=O)[O-])c1` as the molecule, how does the Inhibition read?
Answer: 29%

Question: How did the Inhibition turn out when `COc1ccc(C(=O)N2CCc3cc4nccc(N5CCN6CCC[C@H]6C5)c4cc32)cc1` was run?
Answer: 50%

Question: How did the Inhibition turn out when `CC(Oc1ccc(NC(=O)c2cccs2)cc1)C(=O)c1ccc(Cl)cc1` (stereo not drawn) was run?
Answer: 83%

Question: For `CCCCc1ccc(-c2ccc3[nH]c(C)c(Br)c(=O)c3c2)cc1`, which Inhibition is on record?
Answer: 97%

Question: `COc1cc2nc(C)nc(Nc3ccc(Cc4ccccc4)cc3)c2cc1OC.Cl` was tested. Which Inhibition did it give?
Answer: 99%

Question: `Oc1ccc2nc(NCCCc3ccccc3)nc(NCCCc3ccccc3)c2c1` was tested. Which Inhibition did it give?
Answer: 93%

Question: `CCC1(c2ccccc2)N=C(N)N(CCCc2ccccc2)C1=O` (stereo not drawn) was tested. Which Inhibition did it give?
Answer: 96%

Question: Which Inhibition does the source give for `COc1ccc(CN2CCN(C(=O)c3cccs3)CC2)c(O)c1` here?
Answer: 2%

Question: With `CN(C)CCCNCCS(=O)(=O)c1cccc(Nc2ccc(-c3cccc(N(C)C)c3)cn2)c1` as the molecule, how does the Inhibition read?
Answer: 0%

Question: `Cc1cccc(C(=O)NC(NC(=S)Nc2ccc([N+](=O)[O-])cc2)C(Cl)(Cl)Cl)c1` (stereo not drawn) was tested. Which Inhibition did it give?
Answer: 66%

Question: `Cc1noc(-c2ccc(O)cc2O)c1-c1ccc2c(c1)OCCCO2` was tested. Which Inhibition did it give?
Answer: 99%

Question: For `CN1CCN(c2nsc3ccc(-c4ccc(NC(=O)Nc5cc(C(F)(F)F)ccc5F)cc4)cc23)CC1.O=C(O)C(F)(F)F`, which Inhibition is on record?
Answer: 64%

Question: `O=C1NC(=O)C(c2cccc(NC(=O)c3ccncc3)c2)=C1c1ccccc1` was tested. Which Inhibition did it give?
Answer: 0%

Question: How did the Inhibition turn out when `COc1ccc2ncc(Cl)c(CCN3CC[C@@H](CNCc4cc5c(cn4)OCS5)C3)c2n1.Cl` was run?
Answer: 31%

Question: `O=C(c1cc2cccc([N+](=O)[O-])c2[nH]1)N1CCC(CCN2CCC(c3c[nH]c4ccccc34)CC2)CC1` was tested. Which Inhibition did it give?
Answer: 24%

Question: For `O=C(NCc1ccccc1)NC(CCCN1CCC(Oc2cccc(Cl)c2)CC1)c1ccc(Cl)c(Cl)c1` (stereo not drawn), which Inhibition is on record?
Answer: 57%

Question: With `CC(C)NCc1ccc(-c2ccc(NC(=O)c3cccc(Cl)c3)cc2)cc1.O=C(O)C(F)(F)F` as the molecule, how does the Inhibition read?
Answer: 14%

Question: With `Cc1cccc2nc(-c3ccc(-c4ccc(NC(=O)C(=O)c5cccn5C)cc4)cc3)[nH]c12` as the molecule, how does the Inhibition read?
Answer: 15%

Question: With `NC(=O)c1ccc(C(=O)Nc2cccc(-c3ccc(-c4nc5cc(C(F)(F)F)ccc5[nH]4)cc3)c2)cc1` as the molecule, how does the Inhibition read?
Answer: 31%

Question: For `CC(=O)N1CCC(C(=O)Nc2ccc(-c3cccc(-c4nc5cc(C(F)(F)F)ccc5[nH]4)c3)cc2)CC1`, which Inhibition is on record?
Answer: 33%

Question: `Cc1cc(N[C@@H](CC(C)C)C(=O)NCCc2ccccc2)nc(NCc2ccccc2C)n1.O=C(O)C(F)(F)F` was tested. Which Inhibition did it give?
Answer: 74%

Question: How did the Inhibition turn out when `O=C(Nc1cccc(CN2CCCN(Cc3ccc(O)cc3)CC2)c1)c1ccc(Cl)c(Cl)c1.O=C(O)C(F)(F)F` was run?
Answer: 81%

Question: `Cc1ccc(O)c(-c2cc(C(=O)Nc3ccc(S(=O)(=O)N4CCCCCC4)cc3)[nH]n2)c1` was tested. Which Inhibition did it give?
Answer: 80%

Question: `Cc1cccc2nc(-c3ccc(-c4ccc(CN5CCN(CCO)CC5)cc4)cc3)[nH]c12.O=C(O)C(F)(F)F` was tested. Which Inhibition did it give?
Answer: 97%

Question: Which Inhibition does the source give for `CCOc1c(CCNCCCCNCCc2ccc3ccccc3c2OCC)ccc2ccccc12.CS(=O)(=O)O` here?
Answer: 87%

Question: For `CC(C)(C)OC(=O)NCCc1cccc(-c2c[nH]c3ncc(-c4cccc(NS(C)(=O)=O)c4)cc23)c1`, which Inhibition is on record?
Answer: 71%

Question: `Cl.O=C1CSc2ccc(CNC3CCN(CCc4c(Cl)cnc5ccc(Cl)cc45)CC3)nc2N1` was tested. Which Inhibition did it give?
Answer: 92%

Question: With `O=C(Nc1ccc(-c2ccc(-c3nc4ccccc4[nH]3)s2)cc1)c1ccncc1` as the molecule, how does the Inhibition read?
Answer: 95%

Question: With `O=C(Nc1ccc(Cl)cc1)c1cc(Cl)ccc1NC(=O)C1CCc2ccccc2O1` (stereo not drawn) as the molecule, how does the Inhibition read?
Answer: 63%

Question: Which Inhibition does the source give for `Nc1nccc2ccc(-c3ccsc3)cc12.O=C(O)C(F)(F)F` here?
Answer: 89%

Question: `CSc1c(CNCCCNc2cc(=O)c3ccccc3[nH]2)[nH]c2ccccc12` was tested. Which Inhibition did it give?
Answer: 21%

Question: How did the Inhibition turn out when `CCCCCN1CCCC(NS(=O)(=O)c2ccc(C(=O)Nc3ccc(C(F)(F)F)cc3)cc2)C1.O=C(O)C(F)(F)F` (stereo not drawn) was run?
Answer: 20%

Question: Which Inhibition does the source give for `COc1ccc(C(=O)CCC(=O)N(Cc2ccc(-c3ccc(CNCCc4ccc(S(C)(=O)=O)cc4)cn3)cc2)C(C)CN(C)C)cc1F.O=C(O)C(F)(F)F` (stereo not drawn) here?
Answer: 85%

Question: How did the Inhibition turn out when `CCOC(=O)c1ccc(NC(=O)N[C@H]2CCN(CCCCCNC(=O)/C=C/c3ccc(Cl)c(Cl)c3)C2)cc1` was run?
Answer: 1%

Question: `CC(=O)Nc1ccc(Nc2c3ccccc3nc3ccccc23)cc1` was tested. Which Inhibition did it give?
Answer: 62%

Question: For `CC(C)C[C@H](NC(=O)c1ccc(OCCN2CCOCC2)cc1)C(=O)NC(/C=N/N1CCCC1=O)C(C)C` (stereo partly drawn), which Inhibition is on record?
Answer: 81%

Question: Which Inhibition does the source give for `COc1cccc(NC(=O)Nc2cc(C)nc3ccccc23)c1` here?
Answer: 48%

Question: For `CCOc1ccccc1CON1C(N)=NC(N)=NC1(C)C`, which Inhibition is on record?
Answer: 1%

Question: For `Cc1ccc(F)c(OC2CCN(c3ccc(C(=O)NC4CC4)cn3)CC2)c1`, which Inhibition is on record?
Answer: 72%
